In PubChem BioAssay AID1159580 (chemical genetic matrix, 2015):
About 2,000 (36%) of roughly 5,500 compounds were called active. Another 18% or so got no clear call; they are omitted. Cut-off read from the data, not from the text of the source: active = normalized growth mostly below about 0.91 (no sharp cut-off); inconclusive = no clear call, values can overlap the other calls; inactive = mostly above about 0.92. The list shows a part of the results.

Experiment: chemical genetic growth profiling, strain panel (AID 1159580);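 note: tested at 20 µM; growth read once vehicle control cultures reached saturation at 30 °C; 1 = growth at the plate median or of vehicle wells; lower values mean less growth of the strain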
Details: S. cerevisiae deletion strains, growth OD

Measured: normalized growth

CCCCCCCCCCOc1cc2c(=O)c(C(=O)OCC)c[nH]c2cc1OCC
inactive: locus YHR030C, strain SLT2, stronger effect = lower value 1 | locus YHR079C, strain IRE1, stronger effect = lower value 0.989 | locus YJL095W, strain BCK1, stronger effect = lower value 0.978 | locus YJR066W, strain TOR1, stronger effect = lower value 0.962 | locus YLR113W, strain HOG1, stronger effect = lower value 0.942 | locus YNL183C, strain NPR1, stronger effect = lower value 0.971 | locus YOR231W, strain MKK1, stronger effect = lower value 0.977 | locus YPL256C, strain CLN2, stronger effect = lower value 0.993
